Source: article PMC7862700, “An all-to-all approach to the identification of sequence-specific readers for epigenetic DNA modifications on cytosine”

What was measured:
Assay in all cases: DAPPL (digital affinity profiling via proximity ligation, sequencing); 10 mM Tris-HCl pH 7.5, 50 mM NaCl, 1 mM DTT, 4% glycerol, room temperature, 30 min; GST-TFs on glutathione beads, 16-mer random dsDNA library, 0.1% formaldehyde crosslink after washing; high values mean tight binding
Conditions in all cases: protein: recombinant; tags: N-terminal GST; dsDNA, one strand shown
FLI1 = molecular target: T1, FLI1 (Homo sapiens, UniProt Q01543 1-452)
T1 sequence: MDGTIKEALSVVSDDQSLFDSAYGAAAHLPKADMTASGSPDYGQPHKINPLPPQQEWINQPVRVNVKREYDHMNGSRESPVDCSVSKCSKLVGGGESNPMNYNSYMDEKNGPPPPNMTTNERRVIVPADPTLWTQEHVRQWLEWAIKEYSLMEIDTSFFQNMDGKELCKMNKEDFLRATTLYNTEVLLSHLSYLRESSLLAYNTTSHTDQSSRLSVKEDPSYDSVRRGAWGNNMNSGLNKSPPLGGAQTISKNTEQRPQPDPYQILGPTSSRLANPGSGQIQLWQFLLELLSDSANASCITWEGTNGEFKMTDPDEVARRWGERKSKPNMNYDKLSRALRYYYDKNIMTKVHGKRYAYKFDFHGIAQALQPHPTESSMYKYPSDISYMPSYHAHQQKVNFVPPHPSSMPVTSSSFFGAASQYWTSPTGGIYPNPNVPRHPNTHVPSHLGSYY
Summary of the method: (§1)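 Binding signal is defined as a hexamer's read frequency for one factor over its frequency for the tag-only sample. To obtain reads, GST-fused human transcription factors were expressed in yeast, captured on glutathione beads, barcoded with DNA and pooled with that sample. Pools met 200 nmole of a 16-mer random double-stranded DNA library in Tris/NaCl/DTT/glycerol buffer for 30 min at room temperature before washing, 0.1% formaldehyde crosslinking, proximity ligation (BsaI/T4 ligase, 1 h, 37 °C), PCR and Illumina NextSeq500 sequencing.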

ELK1 = molecular target: T2, ELK1 (Homo sapiens, UniProt P19419 1-428)
T2 sequence: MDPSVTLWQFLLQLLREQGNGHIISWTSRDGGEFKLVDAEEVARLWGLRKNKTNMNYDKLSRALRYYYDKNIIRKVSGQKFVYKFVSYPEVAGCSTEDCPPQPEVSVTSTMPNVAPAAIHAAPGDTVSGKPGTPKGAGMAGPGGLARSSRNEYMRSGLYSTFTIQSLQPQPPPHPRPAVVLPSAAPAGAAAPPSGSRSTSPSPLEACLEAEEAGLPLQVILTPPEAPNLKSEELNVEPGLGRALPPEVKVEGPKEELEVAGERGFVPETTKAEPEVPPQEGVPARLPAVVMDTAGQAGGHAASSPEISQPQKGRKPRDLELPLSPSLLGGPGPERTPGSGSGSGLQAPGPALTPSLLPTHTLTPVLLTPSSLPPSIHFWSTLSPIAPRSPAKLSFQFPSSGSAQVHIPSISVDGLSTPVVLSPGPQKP
Summary of the method: as §1

GABPA = molecular target: T3, GABPA (Homo sapiens, UniProt Q06546 1-454)
T3 sequence: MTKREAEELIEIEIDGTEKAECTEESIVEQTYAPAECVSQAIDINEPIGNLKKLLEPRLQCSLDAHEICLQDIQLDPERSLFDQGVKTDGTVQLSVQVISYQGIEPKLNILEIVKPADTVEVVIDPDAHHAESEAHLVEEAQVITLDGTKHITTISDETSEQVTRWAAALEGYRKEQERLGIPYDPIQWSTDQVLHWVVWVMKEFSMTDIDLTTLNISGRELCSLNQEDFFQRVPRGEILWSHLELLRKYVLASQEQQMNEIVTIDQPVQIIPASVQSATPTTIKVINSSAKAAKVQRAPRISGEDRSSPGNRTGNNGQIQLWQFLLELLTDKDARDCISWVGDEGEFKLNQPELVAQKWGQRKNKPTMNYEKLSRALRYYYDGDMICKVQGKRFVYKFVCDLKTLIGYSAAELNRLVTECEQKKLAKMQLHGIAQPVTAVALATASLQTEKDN
Summary of the method: as §1

ERG = molecular target: T4, ERG (Homo sapiens, UniProt P11308 1-479)
T4 sequence: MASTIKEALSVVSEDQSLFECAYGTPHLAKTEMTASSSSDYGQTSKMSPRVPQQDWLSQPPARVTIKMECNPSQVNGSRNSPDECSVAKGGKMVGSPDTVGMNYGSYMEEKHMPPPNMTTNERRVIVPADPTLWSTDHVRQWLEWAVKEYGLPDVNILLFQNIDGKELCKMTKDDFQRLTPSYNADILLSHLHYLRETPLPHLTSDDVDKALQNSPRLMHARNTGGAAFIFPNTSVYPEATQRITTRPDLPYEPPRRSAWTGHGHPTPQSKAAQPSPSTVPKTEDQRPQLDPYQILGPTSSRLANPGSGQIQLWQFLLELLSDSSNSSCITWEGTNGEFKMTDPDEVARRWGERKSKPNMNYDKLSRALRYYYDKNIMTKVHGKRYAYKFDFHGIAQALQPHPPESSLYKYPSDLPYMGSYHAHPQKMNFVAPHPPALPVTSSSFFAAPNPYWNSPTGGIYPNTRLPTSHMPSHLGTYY
Summary of the method: as §1

ELF1 = ELF1 (Homo sapiens, UniProt P32519 1-619)
Summary of the method: as §1

EHF = molecular target: T5, EHF (Homo sapiens, UniProt Q9NZC4 1-300)
T5 sequence: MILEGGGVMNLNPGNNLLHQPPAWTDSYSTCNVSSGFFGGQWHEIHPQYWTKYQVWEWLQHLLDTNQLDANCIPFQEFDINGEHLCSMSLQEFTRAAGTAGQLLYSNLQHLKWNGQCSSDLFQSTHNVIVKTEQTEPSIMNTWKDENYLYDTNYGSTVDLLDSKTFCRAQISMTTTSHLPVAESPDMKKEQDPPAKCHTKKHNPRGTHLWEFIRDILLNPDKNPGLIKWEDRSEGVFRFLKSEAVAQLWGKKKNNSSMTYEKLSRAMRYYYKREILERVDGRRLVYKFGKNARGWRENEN
Summary of the method: as §1

SPI1 = SPI1 (Homo sapiens, UniProt P17947 1-270)
Summary of the method: as §1

SPIB = SPIB (Homo sapiens, UniProt Q01892 1-262)
Summary of the method: as §1

ELK3 = molecular target: T6, ELK3 (Homo sapiens, UniProt P41970 1-407)
T6 sequence: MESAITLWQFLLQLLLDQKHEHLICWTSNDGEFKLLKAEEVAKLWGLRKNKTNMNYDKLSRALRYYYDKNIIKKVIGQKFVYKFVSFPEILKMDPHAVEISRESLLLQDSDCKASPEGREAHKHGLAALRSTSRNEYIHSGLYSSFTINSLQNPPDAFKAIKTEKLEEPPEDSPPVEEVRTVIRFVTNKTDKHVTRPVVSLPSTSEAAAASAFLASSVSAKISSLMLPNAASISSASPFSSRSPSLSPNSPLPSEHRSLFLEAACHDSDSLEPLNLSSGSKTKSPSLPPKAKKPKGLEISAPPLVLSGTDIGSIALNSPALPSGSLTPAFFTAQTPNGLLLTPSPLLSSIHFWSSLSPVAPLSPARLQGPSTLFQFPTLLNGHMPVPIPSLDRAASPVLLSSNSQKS
Summary of the method: as §1

FEV = molecular target: T7, FEV (Homo sapiens, UniProt Q99581 1-238)
T7 sequence: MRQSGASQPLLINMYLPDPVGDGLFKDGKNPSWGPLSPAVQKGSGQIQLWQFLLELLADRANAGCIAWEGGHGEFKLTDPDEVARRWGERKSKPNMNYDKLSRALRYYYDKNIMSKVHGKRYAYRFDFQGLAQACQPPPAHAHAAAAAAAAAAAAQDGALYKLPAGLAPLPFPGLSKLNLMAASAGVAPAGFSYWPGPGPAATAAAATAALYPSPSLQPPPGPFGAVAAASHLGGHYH
Summary of the method: as §1

ETV5 = ETV5 (Homo sapiens, UniProt P41161 1-510)
Summary of the method: as §1

SPIC = molecular target: T8, SPIC (Homo sapiens, UniProt Q8N5J4 1-248)
T8 sequence: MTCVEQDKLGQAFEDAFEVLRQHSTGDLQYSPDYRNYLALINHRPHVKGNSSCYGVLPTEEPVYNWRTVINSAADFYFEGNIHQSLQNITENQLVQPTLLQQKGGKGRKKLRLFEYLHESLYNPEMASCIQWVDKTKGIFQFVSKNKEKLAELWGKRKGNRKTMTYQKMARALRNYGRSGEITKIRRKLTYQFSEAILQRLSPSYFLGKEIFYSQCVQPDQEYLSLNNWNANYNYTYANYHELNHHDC
Summary of the method: as §1

ELF4 = ELF4 (Homo sapiens, UniProt Q99607 1-663)
Summary of the method: as §1

ELK4 = molecular target: T9, ELK4 (Homo sapiens, UniProt P28324-2 1-405)
T9 sequence: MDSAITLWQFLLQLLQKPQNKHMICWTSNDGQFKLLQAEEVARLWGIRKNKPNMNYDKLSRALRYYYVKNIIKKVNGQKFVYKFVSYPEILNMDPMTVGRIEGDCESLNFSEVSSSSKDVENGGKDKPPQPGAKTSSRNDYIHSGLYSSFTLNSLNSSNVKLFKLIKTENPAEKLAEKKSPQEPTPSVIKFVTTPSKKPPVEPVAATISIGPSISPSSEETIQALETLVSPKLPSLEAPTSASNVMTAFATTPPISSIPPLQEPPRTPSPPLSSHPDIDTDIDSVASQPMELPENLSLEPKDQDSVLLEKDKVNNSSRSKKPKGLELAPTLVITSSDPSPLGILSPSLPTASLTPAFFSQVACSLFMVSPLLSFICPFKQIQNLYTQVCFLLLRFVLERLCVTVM
Summary of the method: as §1

ETV2 = molecular target: T10, ETV2 (Homo sapiens, UniProt O00321 1-342)
T10 sequence: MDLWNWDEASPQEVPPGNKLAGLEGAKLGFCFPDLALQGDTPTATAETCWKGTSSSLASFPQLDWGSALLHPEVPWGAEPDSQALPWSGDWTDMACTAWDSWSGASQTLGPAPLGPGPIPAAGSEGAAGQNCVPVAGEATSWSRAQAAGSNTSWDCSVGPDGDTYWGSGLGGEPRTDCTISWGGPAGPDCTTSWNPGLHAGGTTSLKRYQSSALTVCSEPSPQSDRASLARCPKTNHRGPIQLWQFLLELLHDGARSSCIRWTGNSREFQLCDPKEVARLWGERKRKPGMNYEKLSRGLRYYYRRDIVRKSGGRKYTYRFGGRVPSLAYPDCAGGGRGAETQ
Summary of the method: as §1

ELF3 = molecular target: T11, ELF3 (Homo sapiens, UniProt P78545 1-371)
T11 sequence: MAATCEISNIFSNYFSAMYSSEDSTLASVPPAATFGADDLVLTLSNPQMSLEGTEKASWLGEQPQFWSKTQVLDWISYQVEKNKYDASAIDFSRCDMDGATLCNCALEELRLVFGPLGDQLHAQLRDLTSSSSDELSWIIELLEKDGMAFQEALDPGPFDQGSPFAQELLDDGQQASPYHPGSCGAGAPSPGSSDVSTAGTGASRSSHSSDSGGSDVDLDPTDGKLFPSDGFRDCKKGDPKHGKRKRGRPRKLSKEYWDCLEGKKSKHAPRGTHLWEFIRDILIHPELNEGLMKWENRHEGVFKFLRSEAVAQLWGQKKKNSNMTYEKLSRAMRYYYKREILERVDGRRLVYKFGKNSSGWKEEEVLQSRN
Summary of the method: as §1

ETV1 = ETV1 (Homo sapiens, UniProt P50549 1-477)
Summary of the method: as §1

Chain of ELF1 (P32519 whole entry): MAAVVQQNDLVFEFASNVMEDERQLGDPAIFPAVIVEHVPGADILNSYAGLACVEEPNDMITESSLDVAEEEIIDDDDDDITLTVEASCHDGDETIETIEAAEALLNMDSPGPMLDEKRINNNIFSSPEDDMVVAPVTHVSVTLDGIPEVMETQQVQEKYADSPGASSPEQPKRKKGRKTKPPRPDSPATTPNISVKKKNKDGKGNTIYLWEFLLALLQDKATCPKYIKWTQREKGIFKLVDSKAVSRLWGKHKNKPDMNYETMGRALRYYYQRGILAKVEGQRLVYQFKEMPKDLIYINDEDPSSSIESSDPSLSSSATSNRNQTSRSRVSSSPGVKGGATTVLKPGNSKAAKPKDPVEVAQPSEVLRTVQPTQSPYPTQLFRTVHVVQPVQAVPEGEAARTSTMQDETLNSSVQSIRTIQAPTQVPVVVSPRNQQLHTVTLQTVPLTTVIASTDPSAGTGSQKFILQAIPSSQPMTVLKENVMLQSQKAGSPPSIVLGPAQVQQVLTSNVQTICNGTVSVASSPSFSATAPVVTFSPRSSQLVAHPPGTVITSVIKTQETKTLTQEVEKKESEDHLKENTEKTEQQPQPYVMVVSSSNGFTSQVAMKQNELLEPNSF
Chain of ELF4 (Q99607 whole entry): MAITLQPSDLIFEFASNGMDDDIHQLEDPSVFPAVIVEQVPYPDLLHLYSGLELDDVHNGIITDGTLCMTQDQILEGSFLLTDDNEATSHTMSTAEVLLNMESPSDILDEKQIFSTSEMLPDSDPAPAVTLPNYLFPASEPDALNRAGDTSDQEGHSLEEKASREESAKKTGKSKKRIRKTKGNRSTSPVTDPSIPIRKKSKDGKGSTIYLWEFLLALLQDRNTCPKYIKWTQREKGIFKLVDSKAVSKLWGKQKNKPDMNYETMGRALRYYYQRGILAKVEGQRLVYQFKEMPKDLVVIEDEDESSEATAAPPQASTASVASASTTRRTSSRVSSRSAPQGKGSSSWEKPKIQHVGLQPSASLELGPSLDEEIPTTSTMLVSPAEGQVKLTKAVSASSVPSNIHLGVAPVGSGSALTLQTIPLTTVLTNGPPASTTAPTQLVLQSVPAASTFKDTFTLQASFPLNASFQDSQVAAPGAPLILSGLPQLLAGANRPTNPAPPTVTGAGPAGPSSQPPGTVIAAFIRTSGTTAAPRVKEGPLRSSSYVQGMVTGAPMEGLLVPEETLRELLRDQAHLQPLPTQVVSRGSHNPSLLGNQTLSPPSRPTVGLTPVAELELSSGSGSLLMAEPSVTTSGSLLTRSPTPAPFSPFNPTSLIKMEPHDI
Chain of SPIB (Q01892 whole entry): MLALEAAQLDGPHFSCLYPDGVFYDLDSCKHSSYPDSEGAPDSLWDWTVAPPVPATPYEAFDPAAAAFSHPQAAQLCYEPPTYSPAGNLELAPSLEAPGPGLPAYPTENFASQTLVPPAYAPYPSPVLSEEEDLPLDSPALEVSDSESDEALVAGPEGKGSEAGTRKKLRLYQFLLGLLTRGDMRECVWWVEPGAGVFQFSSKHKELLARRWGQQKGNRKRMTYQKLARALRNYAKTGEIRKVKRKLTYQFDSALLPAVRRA
Chain of ETV5 (P41161 whole entry): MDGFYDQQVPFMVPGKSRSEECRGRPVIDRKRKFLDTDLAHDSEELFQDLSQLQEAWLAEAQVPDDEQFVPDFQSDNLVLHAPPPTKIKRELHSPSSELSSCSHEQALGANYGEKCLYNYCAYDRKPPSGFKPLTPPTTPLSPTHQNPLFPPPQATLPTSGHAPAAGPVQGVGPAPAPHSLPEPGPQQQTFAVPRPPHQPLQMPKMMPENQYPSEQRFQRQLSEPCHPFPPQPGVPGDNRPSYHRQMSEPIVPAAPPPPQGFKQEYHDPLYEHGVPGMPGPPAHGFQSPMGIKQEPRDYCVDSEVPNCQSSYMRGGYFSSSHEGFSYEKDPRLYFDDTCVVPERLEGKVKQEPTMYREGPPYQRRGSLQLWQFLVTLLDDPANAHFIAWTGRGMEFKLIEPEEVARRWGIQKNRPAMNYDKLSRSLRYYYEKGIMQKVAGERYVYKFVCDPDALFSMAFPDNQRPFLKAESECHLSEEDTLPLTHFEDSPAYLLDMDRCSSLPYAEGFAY
Chain of ETV1 (P50549 whole entry): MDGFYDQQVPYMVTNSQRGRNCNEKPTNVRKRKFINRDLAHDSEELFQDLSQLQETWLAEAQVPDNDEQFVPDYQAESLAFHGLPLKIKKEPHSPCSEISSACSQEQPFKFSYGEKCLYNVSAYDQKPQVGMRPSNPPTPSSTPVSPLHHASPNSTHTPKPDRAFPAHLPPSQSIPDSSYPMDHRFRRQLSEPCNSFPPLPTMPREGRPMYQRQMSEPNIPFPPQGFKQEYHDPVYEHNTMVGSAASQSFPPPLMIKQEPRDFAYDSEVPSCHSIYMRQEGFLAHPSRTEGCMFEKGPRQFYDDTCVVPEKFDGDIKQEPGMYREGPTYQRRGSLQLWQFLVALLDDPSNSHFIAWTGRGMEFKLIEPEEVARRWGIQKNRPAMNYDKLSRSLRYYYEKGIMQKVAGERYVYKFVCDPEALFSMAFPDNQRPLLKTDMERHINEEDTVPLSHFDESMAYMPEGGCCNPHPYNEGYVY

Sequence	binding signal (FLI1)	binding signal (ELK1)	binding signal (GABPA)	binding signal (ERG)	binding signal (ELF1)	binding signal (EHF)	binding signal (SPI1)	binding signal (SPIB)	binding signal (ELK3)	binding signal (FEV)	binding signal (ETV5)	binding signal (SPIC)	binding signal (ELF4)	binding signal (ELK4)	binding signal (ETV2)	binding signal (ELF3)	binding signal (ETV1)
CAACAT	1.18 fold enrichment (6-mer frequency, TF over GST control)	1.21 fold enrichment (6-mer frequency, TF over GST control)	1.22 fold enrichment (6-mer frequency, TF over GST control)	1.2 fold enrichment (6-mer frequency, TF over GST control)	1.2 fold enrichment (6-mer frequency, TF over GST control)	1.23 fold enrichment (6-mer frequency, TF over GST control)	1.06 fold enrichment (6-mer frequency, TF over GST control)	1.14 fold enrichment (6-mer frequency, TF over GST control)	1.14 fold enrichment (6-mer frequency, TF over GST control)	1.21 fold enrichment (6-mer frequency, TF over GST control)	1.21 fold enrichment (6-mer frequency, TF over GST control)	1.05 fold enrichment (6-mer frequency, TF over GST control)	1.19 fold enrichment (6-mer frequency, TF over GST control)	1.23 fold enrichment (6-mer frequency, TF over GST control)	1.19 fold enrichment (6-mer frequency, TF over GST control)	1.2 fold enrichment (6-mer frequency, TF over GST control)	1.13 fold enrichment (6-mer frequency, TF over GST control)
AGTGGC	1.31 fold enrichment (6-mer frequency, TF over GST control)	1.19 fold enrichment (6-mer frequency, TF over GST control)	1.2 fold enrichment (6-mer frequency, TF over GST control)	1.28 fold enrichment (6-mer frequency, TF over GST control)	1.23 fold enrichment (6-mer frequency, TF over GST control)	1.4 fold enrichment (6-mer frequency, TF over GST control)	1.75 fold enrichment (6-mer frequency, TF over GST control)	1.3 fold enrichment (6-mer frequency, TF over GST control)	1.31 fold enrichment (6-mer frequency, TF over GST control)	1.43 fold enrichment (6-mer frequency, TF over GST control)	1.24 fold enrichment (6-mer frequency, TF over GST control)	1.16 fold enrichment (6-mer frequency, TF over GST control)	1.19 fold enrichment (6-mer frequency, TF over GST control)	1.24 fold enrichment (6-mer frequency, TF over GST control)	1.18 fold enrichment (6-mer frequency, TF over GST control)	1.36 fold enrichment (6-mer frequency, TF over GST control)	1.16 fold enrichment (6-mer frequency, TF over GST control)
ACATCA	1.11 fold enrichment (6-mer frequency, TF over GST control)	1.12 fold enrichment (6-mer frequency, TF over GST control)	1.09 fold enrichment (6-mer frequency, TF over GST control)	1.14 fold enrichment (6-mer frequency, TF over GST control)	1.16 fold enrichment (6-mer frequency, TF over GST control)	1.23 fold enrichment (6-mer frequency, TF over GST control)	1.13 fold enrichment (6-mer frequency, TF over GST control)	1.07 fold enrichment (6-mer frequency, TF over GST control)	1.11 fold enrichment (6-mer frequency, TF over GST control)	1.17 fold enrichment (6-mer frequency, TF over GST control)	1.17 fold enrichment (6-mer frequency, TF over GST control)	1.13 fold enrichment (6-mer frequency, TF over GST control)	1.19 fold enrichment (6-mer frequency, TF over GST control)	1.14 fold enrichment (6-mer frequency, TF over GST control)	1.22 fold enrichment (6-mer frequency, TF over GST control)	1.15 fold enrichment (6-mer frequency, TF over GST control)	1.15 fold enrichment (6-mer frequency, TF over GST control)
